F508del corr: correctors of CFTR F508del function in bronchial epithelial cells. actives 0.36% (n = 350,000). activity (quench increase), % at 7.58 µM. CFBE cells, YFP halide quenching; stimulated with forskolin plus potentiator P3; % fluorescence drop versus neutral controls;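 active = mean added fluorescence quench of at least 8% versus neutral control, with both replicates also reaching 8%; inconclusive = only one of the mean or replicate conditions met; inactive = mean below 8% and not both replicates reaching 8%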;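 note: cells transiently co-express mutant CFTR-F508del with the halide-sensitive YFP; corrector assay measuring rescue of mutant channel to the surface after 24 h compound exposure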
MITF TRPM1 HTS: activators of MITF-driven TRPM1 promoter activity in SK-MEL-5 cells; SK-MEL-5 TRPM1-promoter luciferase, 24 h; % of positive control, neutral wells = 0; activation, % at 12.5 µM; actives 0.75% (n = 300,000); AID 588334;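 active = mean activation of at least 80% with every replicate also reaching 80%; inconclusive = mean reaches 80% but some replicate falls short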;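 note: 0% = neutral control wells and 100% = parthenolide positive control wells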
Env fusion inh: inhibitors of HIV Env-mediated cell fusion. HeLa-JRFL Env/CEM21 cell fusion, luciferase. inhibition, % at 12.3 µM. actives 1.1% (n = 360,000);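 active = mean replicate inhibition score of at least 50 and every replicate individually at or above 50; inconclusive = only one of the two criteria met; inactive = mean below 50 and not all replicates reaching 50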;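 note: 0% = plate neutral controls and 100% = maraviroc near 300 nM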
GSIS activator: GLuc luminescence reporter in INS-1E cells, primary screen for activators of glucose-dependent secretion of insulin | activation, % at 16.6 µM | INS-1E GLuc reporter insulin secretion, 2-3 h | AID 743287 | actives 0.61% (n = 370,000);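 active = lowest replicate activation of at least 40%, so every replicate reaches that level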;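 note: 0% = median of neutral control wells and 100% = median of IBMX positive control wells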
Wnt bcat act: activates Wnt/beta-catenin signaling in a reporter cell assay | activator, plate reader | activation, % at 9.35 µM | actives 1.2% (n = 300,000); in the data active = activation above about 30%, passing the limit was not always enough; inconclusive = no clear call, values can overlap the other calls;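 note: 0% = neutral control wells and 100% = positive control wells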
* = called active by the depositor; i = inactive; ? = inconclusive; nt = no result shown; [ ] = remark or other dose. Hits are enriched below; roughly 2.7% of the tested compounds scored in any of these assays.

SMILES | F508del corr | MITF TRPM1 HTS | Env fusion inh | GSIS activator | Wnt bcat act
COc1ccccc1CN(C)C(=O)CN1CCN(CC(=O)Nc2ccccc2Cl)CC1 | -7 | -6 | nt | 0 | 1
CCC(C)Sc1cccc(-c2nc3ccc(C)cn3c2NC2CCCCC2)c1 (stereo not drawn) | 1 | -3 | 18 | 12 | -9
O=c1[nH]c(/C=C/c2cccc([N+](=O)[O-])c2)c([N+](=O)[O-])c(=O)[nH]1 | 0 | -9 | 10 | nt | 0
COc1ccc(NC(=O)c2ccc3c(c2)OCO3)cc1Cl | nt | 88* | i | nt | nt
COc1ccc(CNc2nc3ccccc3n2C)c(O)c1 | -1 | 93* | -132 | 12 | ?
COc1ccc(-c2nnn(CC(=O)N(Cc3cccs3)C(C)C(=O)NC3CCCC3)n2)cc1OC (stereo not drawn) | nt | nt | 78* | nt | nt
C[C@@H]1CN([C@@H](C)CO)C(=O)c2cc(NS(=O)(=O)c3ccc(F)cc3)ccc2O[C@@H](C)CCCCO[C@@H]1CN(C)C(=O)Cc1ccccc1 | 3 | nt | -1[16.7 µM] | -11 | nt
C[C@@H]1CN([C@@H](C)CO)S(=O)(=O)c2ccc(-c3cccc(C#N)c3)cc2O[C@H]1CN(C)Cc1ccccn1 | -2 | nt | 17[16.7 µM] | -11 | nt
COc1ccc(-c2nc3cc(NC(=S)NC(=O)Cc4ccccc4)ccc3o2)cc1 | nt | 97* | nt | 4 | nt
CC1(Cc2ccccc2Cl)C(=O)Nc2cc(-c3ccccc3Cl)ccc21 (stereo not drawn) | 0 | nt | -3 | -4 | 0
CCOc1cc(OCC)c(C(C)=O)cc1OCC | 8.4* | 0 | nt | 13 | -1
C[C@H](CO)N1C[C@H](C)[C@@H](CN(C)C)Oc2ncc(-c3ccccc3F)cc2C1=O | -1 | nt | -10[16.7 µM] | 22 | nt
O=C(O)CCCC(=O)N1CCN(c2nc(-c3ccccc3)c3ccccc3n2)CC1 | -3 | -3 | -1 | 61* | -4
C/C=C1\COC(C(=O)NCc2ccccc2)(C(F)(F)F)C=C1C=C1CCCCC1 (stereo not drawn) | -4 | 4 | 35 | 141* | 0
C[C@H](CO)N1C[C@H](C)[C@@H](CN(C)C(=O)Nc2ccccc2)OCCCC[C@H](C)Oc2ccc(NC(=O)Cc3ccccc3)cc2C1=O | 0 | nt | -56[16.7 µM] | 14 | nt
O=C(NCc1cccnc1)c1c[nH]c2cc3c(cc2c1=O)OCCO3 | nt | nt | 75* | nt | nt
C[C@H](CO)N1C[C@H](C)[C@H](CN(C)C(=O)Nc2ccc(C(F)(F)F)cc2)OCCCC[C@H](C)Oc2ccc(NC(=O)c3ccccc3)cc2C1=O | -3 | nt | -14[16.7 µM] | -7 | nt
CCCOc1ccc(/C=N/NC(=O)C(=O)Nc2ccccn2)cc1 | nt | 9 | -53 | 52* | -2
CC12CCC(C(=O)Nc3nc4ccc(Br)cc4s3)(OC1=O)C2(C)C (stereo not drawn) | -1 | 44 | 11 | -1 | 53*
COc1cc(OC)c(-c2c3cc(O)c(=O)cc-3oc3cc(O)c(O)cc23)cc1OC | 21* | -18 | nt | -22 | -5
O=C(Cc1ccccn1)NCC[C@@H]1CC[C@@H](NS(=O)(=O)c2ccc(F)cc2)[C@H](CO)O1 | 1 | nt | 6[16.7 µM] | -10 | nt
COc1ccc(-c2csc(NC(=S)NC(=O)/C=C/c3ccc(C(C)C)cc3)n2)cc1OC | 1 | -6 | 7 | 17 | -4
CN(C)CCNc1cnn(-c2ccccc2)c(=O)c1Cl | 0 | 5 | -2 | -2 | -1
CC1(C(=O)NS(=O)(=O)c2ccc(Cl)cc2)CCN1C(=O)C1(c2ccccc2)CCCC1 (stereo not drawn) | 0 | nt | 7 | nt | -1
COc1ccc(C(=O)N/N=C/C(=O)c2ccccc2)cc1 | 3 | 78 | -70 | 24 | 32*
SMILES | F508del corr | MITF TRPM1 HTS | Env fusion inh | GSIS activator | Wnt bcat act
COc1ccc(S(=O)(=O)N(C)C[C@@H]2OCCCC[C@@H](C)Oc3ccc(NC(=O)Nc4ccc(C(F)(F)F)cc4)cc3C(=O)N([C@@H](C)CO)C[C@@H]2C)cc1 | -1 | nt | -2[16.7 µM] | -7 | nt
C[C@@H](NC(=O)C[C@@H]1C[C@@H]2c3cc(NC(=O)CC4CC4)ccc3O[C@@H]2[C@H](CO)O1)c1ccccc1 | 0 | nt | nt | -8 | nt
CC(=O)c1ccc(Nc2ccc(-c3ccccc3F)nn2)cc1 | -2 | 73 | -126 | 2 | 31*
CC(C)NC(=O)Nc1ccc2c(c1)C(=O)N([C@@H](C)CO)C[C@@H](C)[C@@H](CN(C)C(=O)CCC(F)(F)F)OCCCC[C@@H](C)O2 | -1 | nt | 86*[16.7 µM] | 27 | nt
CO[C@@H]1CN(C)C(=O)c2cc(NC(C)=O)ccc2OC[C@H](C)N(Cc2ccccc2C(=O)O)C[C@H]1C | 2 | nt | -20[16.7 µM] | 7 | nt
O=C(Cc1ccncc1)N[C@H]1CC[C@@H](CCn2cc(-c3ccccc3F)nn2)O[C@@H]1CO | 0 | nt | 72*[16.7 µM] | 10 | nt
CO[C@@H]1CN(C)C(=O)c2cc(NC(=O)C3CCC3)ccc2OC[C@@H](C)NC[C@@H]1C | -2 | nt | nt | 6 | nt
O=C(N/N=C/c1ccc([N+](=O)[O-])s1)c1ccccc1 | 1 | -105 | -1 | -4 | 1
O=[N+]([O-])c1ccc(-c2cn(-c3ccc(Cl)cc3)cn2)cc1 | -1 | nt | -114 | -6 | 5
CN(CC(=O)Nc1ccc(OC(F)(F)F)cc1)C(=O)Cc1cccs1 | 3 | 17 | 62* | -7 | -1
CCC(=O)NCCc1nc2cc(NC(=O)c3ccc(F)cc3)ccc2n1C | -1 | 93* | -22 | -1 | 29
Nc1ccc2c(c1)Cc1cc(Cl)c(Cl)cc1-2 | 0 | 25 | 60* | nt | 4
Cc1noc(C)c1S(=O)(=O)N(C)C[C@H]1OCCCC[C@@H](C)Oc2ccc(NC(=O)NC3CCCCC3)cc2C(=O)N([C@H](C)CO)C[C@@H]1C | -1 | nt | -12[16.7 µM] | -11 | nt
CS(=O)(=O)Nc1ccc2c(c1)[C@H]1C[C@@H](CC(=O)NCc3ccccn3)O[C@@H](CO)[C@H]1O2 | -1 | nt | 18[16.7 µM] | 12 | nt
CCCC(=O)Nc1ccc(C#Cc2ccccc2)cc1 | nt | 96* | -49 | nt | 38*
COc1ccc(NC(=S)Nc2ccc3nccnc3c2)cc1 | nt | 88* | -6 | -15 | nt
C[C@H](CO)N1C[C@H](C)[C@@H](CN(C)Cc2ccc(-c3ccccc3)cc2)Oc2c(NS(=O)(=O)c3ccc(Cl)cc3)cccc2C1=O | 1 | nt | -33[16.7 µM] | -4 | nt
Cc1noc(C)c1-c1nc(CS(=O)(=O)c2ccc(Cl)cc2)no1 | 0 | 10 | -7 | 4 | -2
Fc1ccc(CSc2nc3ccccc3[nH]2)cc1 | nt | 104* | nt | nt | nt

Bioassay records as filed in PubChem BioAssay.
